This passage reports outcome and AC50 results from PubChem BioAssay (EPA / NIEHS).

In test [1] the target is Glucocorticoid receptor (Homo sapiens) (UniProt P04150). The test is described as follows: ATG_GR_TRANS: Attagene TRANS-FACTORIAL HepG2 Assay for human Glucocorticoid Receptor (GR) (AID 2282978; active means hit-call score of the fitted dose curve at least 0.9, where 1 is the maximum;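 further: activators score as hits since higher reporter transcript over DMSO is fitted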). The settings on record: HepG2 Attagene TRANS GR reporter, mRNA transcription. In short, it runs like this:
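HepG2 transient transfection, multiple reporter units, GAL4-UAS under NR-GAL4 chimera control. 24 h treatment. Reporter mRNA by RT-PCR/CE fluorescence, DMSO as negative control.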

Test [2] concerns the target Oxysterols receptor LXR-alpha (Homo sapiens) (UniProt Q13133). Kind of test: ATG_LXRa_TRANS: Attagene TRANS-FACTORIAL HepG2 Assay for human Liver X Receptor alpha (LXRa) (AID 2282980; active means hit-call score of the fitted dose curve at least 0.9, where 1 is the maximum). The following applies: HepG2 Attagene TRANS reporter, LXRa transactivation. In short, it runs like this:
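HepG2 cells transiently transfected with GAL4-UAS reporter units for chimeric NR-Gal4 proteins, exposed to chemicals for 24 h. Reporter mRNA quantified by RT-PCR and capillary electrophoresis; gain of signal fitted relative to DMSO.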

For test [3], the target named is Oxysterols receptor LXR-beta (Homo sapiens) (UniProt P55055). Kind of test: ATG_LXRb_TRANS: Attagene TRANS-FACTORIAL HepG2 Assay for human Liver X Receptor beta (LXRb) (AID 2282981; active means hit-call score of the fitted dose curve at least 0.9, where 1 is the maximum). The settings on record: HepG2 Attagene TRANS GAL4-LXRb reporter, mRNA. The essentials: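 Multiplexed reporter assay, HepG2, 24 h dosing. Fluorescence of labelled RT-PCR products after capillary electrophoresis gives transcript level; positive fitting direction relative to DMSO.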

Test [4] has as its target Hepatocyte nuclear factor 4-alpha (Homo sapiens) (UniProt P41235). Kind of test: ATG_HNF4a_TRANS: Attagene TRANS-FACTORIAL HepG2 Assay for human Hepatocyte Nuclear Factor 4 alpha (HNF4a) (AID 2282982; active means hit-call score of the fitted dose curve at least 0.9, where 1 is the maximum). The following applies: HepG2 HNF4a transactivation reporter, mRNA readout. In short, it runs like this:
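Endpoint reflects transcriptional activation of a GAL4-UAS reporter by an HNF4a-GAL4 chimera in transfected HepG2 cells, 24 h post-dosing. Fluorescence from RT-PCR products separated by capillary electrophoresis; DMSO baseline.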

Test [5] can be described thus: ATG_M_32_TRANS: Attagene TRANS-FACTORIAL HepG2 Assay for M32 Transcription Factor (Internal Marker) (AID 2282984; active means hit-call score of the fitted dose curve at least 0.9, where 1 is the maximum;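 further: transcript level of a background control reporter unit measured by RT-PCR and capillary electrophoresis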). The following applies: HepG2 Attagene TRANS M32 internal marker reporter. In short, it runs like this: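 Internal-marker readout from a multiplexed transcription reporter panel. HepG2 cells were transfected with GAL4-UAS reporter units, treated 24 hours, and reporter transcript levels determined by fluorescence after RT-PCR and capillary separation.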

The target in test [6] is Nuclear receptor subfamily 4 group A member 2 (Homo sapiens) (UniProt P43354). Kind of test: ATG_NURR1_TRANS: Attagene TRANS-FACTORIAL HepG2 Assay for human Nuclear Receptor Related Protein 1 (NURR1) (AID 2282985; active means hit-call score of the fitted dose curve at least 0.9, where 1 is the maximum). The settings on record: HepG2 Attagene TRANS reporter, mRNA readout. The essentials:
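Endpoint: reporter mRNA increase relative to DMSO. HepG2 cells transfected with reporter units, treated 24 h; RNA processed by RT-PCR, labelling, HpaI digestion and capillary electrophoresis.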

For test [7], the target named is Transcriptional activator Myb (Homo sapiens) (UniProt P10242). Kind of test: ATG_Myb_CIS: Attagene CIS-FACTORIAL HepG2 Assay for human Myeloblastosis (Myb) Proto-Oncogene Transcription Factor (AID 2282986). The following applies: HepG2 Attagene CIS-FACTORIAL Myb reporter transcription; actives raise or lower the signal. In short, it runs like this: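 Multiplexed cis-reporter system in HepG2: transient transfection, 24 h treatment, mRNA readout by RT-PCR and capillary electrophoresis. Both increases and decreases are scored versus DMSO negative control.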

Test [8] has as its target Nuclear respiratory factor 1 (Homo sapiens) (UniProt Q16656). Kind of test: ATG_NRF1_CIS: Attagene CIS-FACTORIAL HepG2 Assay for human Nuclear Respiratory Factor 1 (NRF1) Orphan Gene (AID 2282987). The settings on record: HepG2 NRF1 cis-element reporter, Attagene multiplex; actives raise or lower the signal. In short, it runs like this:
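Endogenous factor activity was captured via cis-element-driven reporter transcripts in HepG2 cells. Following 24 h chemical treatment, transcripts were quantified by RT-PCR and capillary electrophoresis.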

In test [9] the target is Myc proto-oncogene protein (Homo sapiens) (UniProt P01106). The test is described as follows: ATG_Myc_CIS: Attagene CIS-FACTORIAL HepG2 Assay for human Myelocytomatosis (Myc) Proto-Oncogene Transcription Factor (AID 2282990). The following applies: HepG2, Attagene cis-reporter transcription factor activity; actives raise or lower the signal. In short, it runs like this:
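Transiently transfected HepG2 cells bearing cis-promoter reporter units for endogenous transcription factors; 24 h exposure. Reporter mRNA measured by RT-PCR, 6-FAM primer extension, HpaI cut and capillary electrophoresis; bidirectional fit relative to DMSO.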

A short description of test [10]: ATG_Oct_MLP_CIS: Attagene CIS-FACTORIAL HepG2 Assay for human Octamer-Binding Transcription Factor (Oct) (AID 2282993). The settings on record: HepG2 Attagene cis-factorial Oct reporter, mRNA; actives raise or lower the signal. The essentials: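 Read-out: reporter mRNA via RT-PCR plus capillary electrophoresis of 6-FAM-labelled fragments. Transiently transfected HepG2, 24 h exposure, endogenous TF activity on cis elements. Gain or loss of signal fitted relative to DMSO.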

In test [11] the target is Cellular tumor antigen p53 (Homo sapiens) (UniProt P04637). Kind of test: ATG_p53_CIS: Attagene CIS-FACTORIAL HepG2 Assay for human p53 Transcription Factor (AID 2282994). The settings on record: HepG2 p53 cis-element reporter, Attagene mRNA; actives raise or lower the signal. In short, it runs like this: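 In HepG2 cells, reporter transcription units under cis-regulatory promoters were transiently introduced. Following 24 h treatment, RNA was processed to labelled, digested cDNA fragments read by capillary electrophoresis; fitting was bidirectional versus DMSO.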

Test [12] is described as follows: BSK_3C_TissueFactor: BioMAP Diversity Plus: 3C Assay for Tissue Factor Biomarker Activity (AID 2282997). The following applies: BioMAP 3C HUVEC, tissue factor biomarker readout; actives raise or lower the signal. The essentials:
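Tissue Factor measured by ELISA, 24 h after treatment of primary HUVEC in the BioMAP 3C setting.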

Test [13] can be described thus: BSK_3C_uPAR: BioMAP Diversity Plus: 3C Assay for Urokinase-type plasminogen activator receptor (uPAR) Biomarker Activity (AID 2282998). The following applies: BioMAP 3C HUVEC, uPAR biomarker ELISA; actives raise or lower the signal. In short, it runs like this: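 HUVEC primary cells; 24 h post-dose; uPAR by ELISA; gain or loss of signal fitted bidirectionally vs DMSO baseline.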
(In an ELISA, binding on a coated surface is turned into a signal by an enzyme label.)

Test [14] in a line: BSK_3C_VCAM1: BioMAP Diversity Plus: 3C Assay for Vascular cell adhesion molecule 1 (VCAM1) Biomarker Activity (AID 2282999). The settings on record: BioMAP 3C HUVEC, VCAM1 ELISA, cytokine-stimulated; actives raise or lower the signal. In short, it runs like this: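 HUVEC primary cells, 24 h compound exposure; VCAM-1 by ELISA; gain/loss of signal fitted bidirectionally vs DMSO baseline.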

The target in test [15] is Estrogen-related receptor gamma (Homo sapiens) (UniProt P62508). Kind of test: ATG_ERRg_TRANS: Attagene TRANS-FACTORIAL HepG2 Assay for human Estrogen-Related Receptor gamma (ERRg) (AID 2282977; active means hit-call score of the fitted dose curve at least 0.9, where 1 is the maximum;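 further: hits increase reporter signal over DMSO so potencies reflect activators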). The settings on record: HepG2 Attagene TRANS reporter, ERRg transactivation. The essentials: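 Induction of reporter transcripts through a chimeric NR-Gal4 protein is quantified in transfected human HepG2 liver cells after 24 h chemical exposure, using RT-PCR with capillary electrophoresis detection and DMSO as baseline.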

The nature of test [16]: ATG_M_06_TRANS: Attagene TRANS-FACTORIAL HepG2 Assay for M06 Transcription Factor (Internal Marker) (AID 2282983; active means hit-call score of the fitted dose curve at least 0.9, where 1 is the maximum). The following applies: HepG2 Attagene TRANS M06 internal marker reporter. In short, it runs like this: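 mRNA levels of a reporter transcript, quantified as FAM fluorescence on capillary electrophoresis, served as readout. HepG2 cells expressing exogenous GAL4-chimera reporter constructs were exposed for 24 h. Gain of signal over DMSO was evaluated.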

Test [17] in a line: ATG_NF_kB_CIS: Attagene CIS-FACTORIAL HepG2 Assay for human Nuclear Factor Kappa B (NF-kB) (AID 2282991). The settings on record: HepG2 Attagene cis-factorial NF-kB reporter mRNA; actives raise or lower the signal. In short, it runs like this:
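After 24 h compound incubation, transfected HepG2 cells yield total RNA; reporter cDNA is PCR-amplified, end-labelled with 6-FAM, HpaI-digested and analysed on a genetic analyser. Endogenous factor activity, DMSO-referenced bidirectional fit.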

Test [18] can be described thus: ATG_NRF2_ARE_CIS: Attagene CIS-FACTORIAL HepG2 Assay for human Nuclear Factor Erythroid 2 Related Factor 2 (NFR2) response to Antioxidant Response Elements (ARE) (AID 2282992). The settings on record: HepG2 Attagene ARE/NRF2 reporter, transcription factor activity; actives raise or lower the signal. The essentials: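 Using transiently transfected HepG2 cells exposed for 24 h, reporter mRNA levels were determined by RT-PCR with fluorescent primer extension and capillary electrophoresis, analysed for gain or loss of signal against DMSO.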

The target in test [19] is Bile acid receptor (Homo sapiens) (UniProt Q96RI1). The test is described as follows: ATG_FXR_TRANS: Attagene TRANS-FACTORIAL HepG2 Assay for Farnesoid X Receptor (FXR) (AID 2282979; active means hit-call score of the fitted dose curve at least 0.9, where 1 is the maximum;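 further: hits raise reporter mRNA above DMSO so AC50 marks FXR activation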). The settings on record: HepG2 Attagene TRANS FXR-GAL4 reporter transcription. The essentials:
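HepG2 cells were transiently transfected with GAL4-UAS reporters driven by chimeric NR-Gal4 proteins and dosed for 24 h. Reporter mRNA was quantified by RT-PCR, fluorescent labelling, HpaI digestion and capillary electrophoresis, with gain of signal scored versus DMSO.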

A short description of test [20]: ATG_NFI_CIS: Attagene CIS-FACTORIAL HepG2 Assay for human Nuclear Factor I (NFI) (AID 2282989). The following applies: HepG2 cis-regulatory reporter, NFI response element transcription; actives raise or lower the signal. The essentials:
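Read-out: reporter mRNA via RT-PCR plus capillary electrophoresis with fluorescence detection. Transiently transfected HepG2 (endogenous TF activity on cis promoters), 24 h compound exposure; gain or loss of signal fitted against DMSO.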

The structures appear in SMILES notation. Inconclusive results are not listed. The source made the active and inactive calls. How the source made its calls, unless noted: active means hit-call score of the fitted dose curve at least 0.9, where 1 is the maximum; inactive means score below 0.9.

The term AC50 denotes the midpoint of the concentration-response curve, whichever way the signal moves.

Nuclear respiratory factor 1 (Homo sapiens), sequence (Q16656 whole entry, looked up): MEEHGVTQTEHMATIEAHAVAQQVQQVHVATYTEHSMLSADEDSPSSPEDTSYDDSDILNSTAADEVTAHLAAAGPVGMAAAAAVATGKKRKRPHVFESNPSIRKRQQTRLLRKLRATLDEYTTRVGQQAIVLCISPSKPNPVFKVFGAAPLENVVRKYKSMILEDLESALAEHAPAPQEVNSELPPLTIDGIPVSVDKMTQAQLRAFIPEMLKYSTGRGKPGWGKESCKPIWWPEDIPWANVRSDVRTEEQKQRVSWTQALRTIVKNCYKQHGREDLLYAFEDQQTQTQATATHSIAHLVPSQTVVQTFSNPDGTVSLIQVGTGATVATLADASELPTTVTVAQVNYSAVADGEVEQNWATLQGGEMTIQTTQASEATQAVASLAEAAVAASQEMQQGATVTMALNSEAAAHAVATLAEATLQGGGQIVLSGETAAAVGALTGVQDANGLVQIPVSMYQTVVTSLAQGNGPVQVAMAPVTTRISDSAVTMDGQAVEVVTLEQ
Transcriptional activator Myb (Homo sapiens), sequence (P10242 whole entry, looked up): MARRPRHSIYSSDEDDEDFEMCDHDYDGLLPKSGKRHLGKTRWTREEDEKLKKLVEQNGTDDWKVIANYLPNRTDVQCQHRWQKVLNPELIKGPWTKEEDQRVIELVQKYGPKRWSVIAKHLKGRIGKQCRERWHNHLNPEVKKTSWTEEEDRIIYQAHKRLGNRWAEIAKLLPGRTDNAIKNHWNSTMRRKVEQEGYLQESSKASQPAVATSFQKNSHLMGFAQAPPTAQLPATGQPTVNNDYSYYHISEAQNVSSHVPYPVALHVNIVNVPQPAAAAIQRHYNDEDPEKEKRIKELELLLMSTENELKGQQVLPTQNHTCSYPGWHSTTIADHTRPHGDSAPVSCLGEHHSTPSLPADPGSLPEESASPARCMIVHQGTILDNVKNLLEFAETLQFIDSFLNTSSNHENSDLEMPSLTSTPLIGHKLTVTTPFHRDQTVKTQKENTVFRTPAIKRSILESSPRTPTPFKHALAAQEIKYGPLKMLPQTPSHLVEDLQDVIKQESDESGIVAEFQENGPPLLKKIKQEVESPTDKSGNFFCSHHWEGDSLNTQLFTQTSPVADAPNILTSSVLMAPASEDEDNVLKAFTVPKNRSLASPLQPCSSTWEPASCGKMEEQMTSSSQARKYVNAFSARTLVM
Oxysterols receptor LXR-alpha (Homo sapiens), sequence (Q13133 whole entry, looked up, the tested form may be a part): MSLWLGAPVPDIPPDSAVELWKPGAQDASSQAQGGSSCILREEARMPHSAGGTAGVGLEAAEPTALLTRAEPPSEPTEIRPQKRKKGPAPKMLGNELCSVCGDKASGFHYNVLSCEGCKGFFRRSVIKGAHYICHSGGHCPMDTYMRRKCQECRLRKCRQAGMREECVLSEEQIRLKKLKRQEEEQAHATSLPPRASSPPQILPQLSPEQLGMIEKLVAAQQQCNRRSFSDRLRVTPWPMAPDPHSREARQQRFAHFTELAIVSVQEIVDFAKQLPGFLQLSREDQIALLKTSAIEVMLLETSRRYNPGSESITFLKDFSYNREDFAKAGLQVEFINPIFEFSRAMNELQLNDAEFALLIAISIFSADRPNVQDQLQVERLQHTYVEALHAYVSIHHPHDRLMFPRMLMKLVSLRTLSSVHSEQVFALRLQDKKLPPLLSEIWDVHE
Cellular tumor antigen p53 (Homo sapiens), sequence (P04637 whole entry, looked up, the tested form may be a part): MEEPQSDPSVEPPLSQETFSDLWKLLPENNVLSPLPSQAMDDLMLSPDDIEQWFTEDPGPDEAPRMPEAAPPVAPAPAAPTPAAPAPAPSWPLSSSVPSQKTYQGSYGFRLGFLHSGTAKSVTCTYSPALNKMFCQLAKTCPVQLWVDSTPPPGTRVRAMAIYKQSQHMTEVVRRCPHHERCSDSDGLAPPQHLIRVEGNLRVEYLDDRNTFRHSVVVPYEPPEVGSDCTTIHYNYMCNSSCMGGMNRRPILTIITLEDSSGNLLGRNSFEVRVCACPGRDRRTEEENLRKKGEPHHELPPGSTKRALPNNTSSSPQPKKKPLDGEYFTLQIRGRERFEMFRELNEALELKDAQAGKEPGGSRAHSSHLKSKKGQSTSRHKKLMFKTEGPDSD
Glucocorticoid receptor (Homo sapiens), sequence (P04150 whole entry, looked up, the tested form may be a part): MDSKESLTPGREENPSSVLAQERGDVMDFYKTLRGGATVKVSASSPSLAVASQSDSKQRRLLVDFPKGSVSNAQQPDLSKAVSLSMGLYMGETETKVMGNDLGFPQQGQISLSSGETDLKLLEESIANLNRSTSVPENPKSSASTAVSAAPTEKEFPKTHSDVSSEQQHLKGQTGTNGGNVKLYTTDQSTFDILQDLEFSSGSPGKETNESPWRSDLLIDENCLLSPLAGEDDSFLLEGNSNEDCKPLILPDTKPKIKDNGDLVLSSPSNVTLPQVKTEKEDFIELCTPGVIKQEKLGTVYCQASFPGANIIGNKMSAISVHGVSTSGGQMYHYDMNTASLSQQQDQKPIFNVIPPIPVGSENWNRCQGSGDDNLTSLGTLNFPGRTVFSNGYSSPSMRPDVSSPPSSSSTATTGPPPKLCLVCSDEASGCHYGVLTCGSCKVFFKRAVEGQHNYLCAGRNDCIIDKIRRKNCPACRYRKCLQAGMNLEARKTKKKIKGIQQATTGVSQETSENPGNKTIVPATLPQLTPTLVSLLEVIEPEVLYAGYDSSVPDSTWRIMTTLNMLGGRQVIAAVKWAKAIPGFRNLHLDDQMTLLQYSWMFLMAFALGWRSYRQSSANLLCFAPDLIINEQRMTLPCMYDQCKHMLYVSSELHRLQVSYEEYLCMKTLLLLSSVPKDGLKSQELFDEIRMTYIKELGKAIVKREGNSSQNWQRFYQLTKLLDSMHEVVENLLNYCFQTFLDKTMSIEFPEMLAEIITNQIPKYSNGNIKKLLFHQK
Hepatocyte nuclear factor 4-alpha (Homo sapiens), sequence (P41235 whole entry, looked up, the tested form may be a part): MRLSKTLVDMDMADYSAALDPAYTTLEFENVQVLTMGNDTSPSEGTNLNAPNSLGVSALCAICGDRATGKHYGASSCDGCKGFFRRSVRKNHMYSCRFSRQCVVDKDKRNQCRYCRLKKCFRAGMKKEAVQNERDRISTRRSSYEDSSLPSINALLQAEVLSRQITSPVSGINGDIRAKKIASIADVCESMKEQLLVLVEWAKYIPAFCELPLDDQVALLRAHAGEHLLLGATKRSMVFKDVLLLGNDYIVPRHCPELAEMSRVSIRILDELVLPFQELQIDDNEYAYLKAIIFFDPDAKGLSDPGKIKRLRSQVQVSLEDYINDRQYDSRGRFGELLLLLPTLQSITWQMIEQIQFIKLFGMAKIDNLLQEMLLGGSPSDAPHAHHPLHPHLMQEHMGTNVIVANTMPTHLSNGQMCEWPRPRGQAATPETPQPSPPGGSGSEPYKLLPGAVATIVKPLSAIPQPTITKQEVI
Estrogen-related receptor gamma (Homo sapiens), sequence (P62508 whole entry, looked up, the tested form may be a part): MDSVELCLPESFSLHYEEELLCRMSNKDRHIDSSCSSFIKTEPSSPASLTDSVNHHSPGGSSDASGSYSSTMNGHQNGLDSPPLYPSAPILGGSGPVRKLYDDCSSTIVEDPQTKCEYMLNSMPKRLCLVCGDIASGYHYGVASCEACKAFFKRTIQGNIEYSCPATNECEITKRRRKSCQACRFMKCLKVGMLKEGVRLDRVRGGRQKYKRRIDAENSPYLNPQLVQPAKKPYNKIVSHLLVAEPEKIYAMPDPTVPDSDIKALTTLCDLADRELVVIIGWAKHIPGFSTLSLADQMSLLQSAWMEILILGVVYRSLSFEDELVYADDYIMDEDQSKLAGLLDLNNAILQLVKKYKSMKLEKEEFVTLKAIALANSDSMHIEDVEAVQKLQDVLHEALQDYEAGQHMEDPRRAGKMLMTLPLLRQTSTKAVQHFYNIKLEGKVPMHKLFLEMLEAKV
Oxysterols receptor LXR-beta (Homo sapiens), sequence (P55055 whole entry, looked up, the tested form may be a part): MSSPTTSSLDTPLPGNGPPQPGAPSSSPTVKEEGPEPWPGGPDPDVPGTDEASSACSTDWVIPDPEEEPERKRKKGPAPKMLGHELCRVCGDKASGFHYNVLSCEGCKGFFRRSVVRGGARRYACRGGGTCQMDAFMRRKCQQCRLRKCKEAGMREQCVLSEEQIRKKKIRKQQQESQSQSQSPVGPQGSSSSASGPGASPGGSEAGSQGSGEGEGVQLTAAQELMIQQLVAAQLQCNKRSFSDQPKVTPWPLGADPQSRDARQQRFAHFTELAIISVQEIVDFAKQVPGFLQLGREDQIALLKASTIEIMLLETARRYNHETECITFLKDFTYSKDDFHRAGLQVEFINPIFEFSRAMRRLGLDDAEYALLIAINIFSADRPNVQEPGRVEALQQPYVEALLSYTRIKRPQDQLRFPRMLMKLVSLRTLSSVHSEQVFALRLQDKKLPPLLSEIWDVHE
Nuclear receptor subfamily 4 group A member 2 (Homo sapiens), sequence (P43354 whole entry, looked up): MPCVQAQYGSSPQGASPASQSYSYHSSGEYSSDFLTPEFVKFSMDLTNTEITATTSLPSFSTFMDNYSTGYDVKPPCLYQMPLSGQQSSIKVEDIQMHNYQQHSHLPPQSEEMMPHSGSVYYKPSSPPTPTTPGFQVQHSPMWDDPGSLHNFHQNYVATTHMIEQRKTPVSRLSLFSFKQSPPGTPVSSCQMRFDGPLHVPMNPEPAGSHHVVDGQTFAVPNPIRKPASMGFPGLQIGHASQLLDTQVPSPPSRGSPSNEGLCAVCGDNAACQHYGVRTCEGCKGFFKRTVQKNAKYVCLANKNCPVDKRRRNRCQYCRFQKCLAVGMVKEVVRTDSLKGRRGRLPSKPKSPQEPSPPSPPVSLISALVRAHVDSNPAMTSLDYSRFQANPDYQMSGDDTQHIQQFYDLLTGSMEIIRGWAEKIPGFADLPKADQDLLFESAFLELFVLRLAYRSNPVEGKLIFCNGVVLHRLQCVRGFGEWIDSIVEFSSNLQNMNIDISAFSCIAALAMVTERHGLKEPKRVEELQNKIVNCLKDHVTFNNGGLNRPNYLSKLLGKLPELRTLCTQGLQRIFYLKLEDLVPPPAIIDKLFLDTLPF

For `CCNc1nc(Cl)nc(NC(C)(C)C#N)n1`, the result in test [1], in test [2], in test [3], in test [4], in [5] and in test [6] was inactive. Besides, the result in test [7], in test [8], in test [9], in [10], in [11] and in [12] was inactive. The outcome in [13] and in test [14] was inactive.
`CCOP(=S)(Oc1cnc(C(C)(C)C)nc1)OC(C)C` (configuration not stated): the compound was called inactive in test [15], in [1], in test [4], in test [16], in test [7] and in test [8]. The compound was classed as inactive in test [11]. The AC50 in test [2] is 9.2 µM (active); in test [3], 11.1 µM (active); in [17], 22.4 µM (active); in [10], 2.06 µM (active); in [12], 31.9 µM (active); in [13], 36.2 µM (active). Further, in test [14], the half-maximal activity concentration (AC50) is 36.8 µM (active).
In the case of `N#CSCSC#N`, the result in test [15], in [1], in [2], in test [3], in test [4] and in test [16] was inactive. The result in [5], in [6], in test [7], in test [8], in test [17] and in test [18] was inactive. The compound was classed as inactive in [10] and in test [11]. The AC50 in [12] is 5.49 µM (active); in test [13], 5.93 µM (active); in [14], 8.79 µM (active).
In the case of `COc1cccc(C(=O)NN(C(=O)c2cc(C)cc(C)c2)C(C)(C)C)c1C`, the compound was classed as inactive in [15], in [19], in [16], in test [7], in [8] and in test [20]. The compound was called inactive in test [17], in test [10], in test [11], in test [12], in [13] and in test [14].
